Laboratory results: the supplement of paper PMC6331611
± gives the standard deviation of the averaged measurements. Over roughly 1,600 compounds, “normalized intracellular growth (luminescence, IQM-normalized) in RAW264.7 macrophages” has its median near 1; the lowest 2% begin near 0.43. Many of the other results were omitted from the sample, so the lowest values are more common in it than they were.

Test system: Salmonella enterica serovar Typhimurium SL1344
Assay: normalized intracellular growth (luminescence, IQM-normalized) in RAW264.7 macrophages (fraction of plate interquartile mean); higher = more bacterial growth (less inhibition)
Conditions: 10 µM

CCCCCNC(=N)N/N=C/c1c[nH]c2ccc(OC)cc12
normalized intracellular growth (time point: T3 (3 h)): 1.05 ± 0.1
normalized intracellular growth (time point: Tfinal (~6 h)): 1.08 ± 0.037

CCC(=O)Oc1ccc2c(c1)CC[C@@H]1[C@@H]2CC[C@]2(C)[C@@H](OC(=O)CC)CC[C@@H]12
normalized intracellular growth (time point: T3 (3 h)): 0.977 ± 0.092
normalized intracellular growth (time point: Tfinal (~6 h)): 0.934 ± 0.089

O=C([O-])C(O)[C@H](O)[C@@H](O)[C@H](O)[C@H](O)CO.O=C([O-])C(O)[C@H](O)[C@@H](O)[C@H](O)[C@H](O)CO.[Ca+2] (some centres not stated)
normalized intracellular growth (time point: T3 (3 h)): 1.04 ± 0.019
normalized intracellular growth (time point: Tfinal (~6 h)): 1.06 ± 0.18

Cc1c(OCC(F)(F)F)ccnc1C[S@@+]([O-])c1nc2ccccc2[nH]1
normalized intracellular growth (time point: T3 (3 h)): 0.98 ± 0.076
normalized intracellular growth (time point: Tfinal (~6 h)): 1.18 ± 0.11

CC1=C(C)C(=O)C(C(CCCCCC(=O)O)c2ccccc2)=C(C)C1=O (configuration not stated)
normalized intracellular growth (time point: T3 (3 h)): 0.994 ± 0.042
normalized intracellular growth (time point: Tfinal (~6 h)): 1.18 ± 0.085

NC(=O)c1cc[n+](CC2=C(C(=O)O)N3C(=O)[C@@H](NC(=O)[C@@H](c4ccccc4)S(=O)(=O)[O-])[C@H]3SC2)cc1
normalized intracellular growth (time point: T3 (3 h)): 0.999 ± 0.056
normalized intracellular growth (time point: Tfinal (~6 h)): 1.05 ± 0.028

CCOc1ccc(NC(=O)CC(C)O)cc1 (configuration not stated)
normalized intracellular growth (time point: T3 (3 h)): 0.969 ± 0.045
normalized intracellular growth (time point: Tfinal (~6 h)): 1.202 ± 0.0076

CC(=O)N(CC(O)CO)c1c(I)c(C(=O)NCCO)c(I)c(C(=O)NCC(O)CO)c1I (configuration not stated)
normalized intracellular growth (time point: T3 (3 h)): 0.938 ± 0.063
normalized intracellular growth (time point: Tfinal (~6 h)): 1.17 ± 0.091

OC[C@H]1O[C@H](O[C@H]2[C@H](O)[C@@H](O)C(O)O[C@@H]2CO)[C@H](O)[C@@H](O)[C@@H]1O (some centres not stated)
normalized intracellular growth (time point: T3 (3 h)): 0.919 ± 0.086
normalized intracellular growth (time point: Tfinal (~6 h)): 0.986 ± 0.012

OC[C@H]1O[C@@H](O[C@@H]2[C@@H](CO)OC(O)(CO)[C@H]2O)[C@H](O)[C@@H](O)[C@H]1O (mixture of isomers)
normalized intracellular growth (time point: T3 (3 h)): 0.999 ± 0.021
normalized intracellular growth (time point: Tfinal (~6 h)): 0.958 ± 0.011

OC[C@H]1O[C@H](O[C@]2(CCl)O[C@H](CCl)[C@@H](O)[C@@H]2O)[C@H](O)[C@@H](O)[C@H]1Cl
normalized intracellular growth (time point: T3 (3 h)): 0.91 ± 0.095
normalized intracellular growth (time point: Tfinal (~6 h)): 0.0259 ± 0.0051

COc1ccc(C(=O)c2ccc(C)cc2)c(O)c1
normalized intracellular growth (time point: T3 (3 h)): 1.02 ± 0.028
normalized intracellular growth (time point: Tfinal (~6 h)): 0.926 ± 0.2

COc1ccc(C(=O)c2ccccc2O)c(O)c1
normalized intracellular growth (time point: T3 (3 h)): 1 ± 0.047
normalized intracellular growth (time point: Tfinal (~6 h)): 1.24 ± 0.031

COc1ccc(C(=O)c2ccccc2)c(O)c1
normalized intracellular growth (time point: T3 (3 h)): 0.948 ± 0.07
normalized intracellular growth (time point: Tfinal (~6 h)): 0.417 ± 0.083

Cc1cc(O)cc(C)c1Cl
normalized intracellular growth (time point: T3 (3 h)): 1.03 ± 0.075
normalized intracellular growth (time point: Tfinal (~6 h)): 1.11 ± 0.071

N=c1ccn2c(n1)O[C@H]1[C@H](O)[C@@H](CO)O[C@H]12
normalized intracellular growth (time point: T3 (3 h)): 1 ± 0.029
normalized intracellular growth (time point: Tfinal (~6 h)): 1.16 ± 0.016

CCn1cc(C(=O)O)c(=O)c2ccc(C)nc21
normalized intracellular growth (time point: T3 (3 h)): 0.994 ± 0.03
normalized intracellular growth (time point: Tfinal (~6 h)): 0.881 ± 0.37

CO/N=C1\CN(c2nc3c(cc2F)c(=O)c(C(=O)O)cn3C2CC2)CC1CN (configuration not stated)
normalized intracellular growth (time point: T3 (3 h)): 0.967 ± 0.014
normalized intracellular growth (time point: Tfinal (~6 h)): 1.15 ± 0.048

CCn1cc(C(=O)O)c(=O)c2cc(F)c(N3CCNC(C)C3)c(F)c21 (configuration not stated)
normalized intracellular growth (time point: T3 (3 h)): 0.996 ± 0.098
normalized intracellular growth (time point: Tfinal (~6 h)): 0.0187 ± 0.0027

COc1c(N2CCNC(C)C2)c(F)cc2c(=O)c(C(=O)O)cn(C3CC3)c12 (configuration not stated)
normalized intracellular growth (time point: T3 (3 h)): 1.02 ± 0.13
normalized intracellular growth (time point: Tfinal (~6 h)): 0.015 ± 0.0035

COc1c(N2C[C@@H]3CCCN[C@@H]3C2)c(F)cc2c(=O)c(C(=O)O)cn(C3CC3)c12
normalized intracellular growth (time point: T3 (3 h)): 1.41 ± 0.1
normalized intracellular growth (time point: Tfinal (~6 h)): 0.00827 ± 0.001

CCn1cc(C(=O)O)c(=O)c2cc(F)c(N3CCNCC3)nc21
normalized intracellular growth (time point: T3 (3 h)): 0.916 ± 0.07
normalized intracellular growth (time point: Tfinal (~6 h)): 0.245 ± 0.036

CCn1cc(C(=O)O)c(=O)c2cnc(N3CCNCC3)nc21
normalized intracellular growth (time point: T3 (3 h)): 0.974 ± 0.034
normalized intracellular growth (time point: Tfinal (~6 h)): 0.533 ± 0.082

CC(C)(CO)[C@@H](O)C(=O)NCCC(=O)NCCSSCCNC(=O)CCNC(=O)[C@H](O)C(C)(C)CO
normalized intracellular growth (time point: T3 (3 h)): 0.981 ± 0.048
normalized intracellular growth (time point: Tfinal (~6 h)): 0.976 ± 0.089

OCc1cccnc1
normalized intracellular growth (time point: T3 (3 h)): 1.056 ± 0.0048
normalized intracellular growth (time point: Tfinal (~6 h)): 0.97 ± 0.051

O=S(=O)(c1cccc2cnccc12)N1CCCNCC1
normalized intracellular growth (time point: T3 (3 h)): 1.02 ± 0.035
normalized intracellular growth (time point: Tfinal (~6 h)): 1.13 ± 0.067

NC(=O)NS(=O)(=O)c1ccc(N)cc1
normalized intracellular growth (time point: T3 (3 h)): 0.98 ± 0.031
normalized intracellular growth (time point: Tfinal (~6 h)): 0.881 ± 0.095

FC(F)(Cl)C(F)(F)Cl
normalized intracellular growth (time point: T3 (3 h)): 1.02 ± 0.023
normalized intracellular growth (time point: Tfinal (~6 h)): 0.675 ± 0.21

NC1CCN(c2c(F)cc3c(=O)c(C(=O)O)cn(C4CC4)c3c2Cl)C1 (configuration not stated)
normalized intracellular growth (time point: T3 (3 h)): 1.49 ± 0.071
normalized intracellular growth (time point: Tfinal (~6 h)): 0.00632 ± 0.00035

CC(=O)OCC(=O)[C@@]1(O)CC[C@H]2[C@@H]3CCC4=CC(=O)C=C[C@]4(C)[C@@]3(Cl)[C@@H](Cl)C[C@@]21C
normalized intracellular growth (time point: T3 (3 h)): 0.961 ± 0.062
normalized intracellular growth (time point: Tfinal (~6 h)): 1.13 ± 0.022

CCCCCCCCCc1ccc(OCCOCCOCCOCCOCCOCCOCCOCCOCCO)cc1
normalized intracellular growth (time point: T3 (3 h)): 0.99 ± 0.013
normalized intracellular growth (time point: Tfinal (~6 h)): 1.1 ± 0.048

O=C(CCCN1CCC(O)(c2ccc(Br)cc2)CC1)c1ccc(F)cc1
normalized intracellular growth (time point: T3 (3 h)): 0.391 ± 0.23
normalized intracellular growth (time point: Tfinal (~6 h)): 1.28 ± 0.14

NC(=O)C1(N2CCCCC2)CCN(CCCC(=O)c2ccc(F)cc2)CC1
normalized intracellular growth (time point: T3 (3 h)): 0.984 ± 0.085
normalized intracellular growth (time point: Tfinal (~6 h)): 0.965 ± 0.16

O=C(CCCN1CCC(O)(c2ccc(Cl)cc2)CC1)c1ccc(F)cc1
normalized intracellular growth (time point: T3 (3 h)): 0.957 ± 0.056
normalized intracellular growth (time point: Tfinal (~6 h)): 1 ± 0.085

N[C@@H](CCC(=O)N[C@@H](CS)C(=O)NCC(=O)O)C(=O)O
normalized intracellular growth (time point: T3 (3 h)): 1.1 ± 0.056
normalized intracellular growth (time point: Tfinal (~6 h)): 0.832 ± 0.11

CC(C)CCCC(C)NC(C)C (configuration not stated)
normalized intracellular growth (time point: T3 (3 h)): 1 ± 0.017
normalized intracellular growth (time point: Tfinal (~6 h)): 0.999 ± 0.11

Cc1ccc(S(=O)(=O)NCl)cc1
normalized intracellular growth (time point: T3 (3 h)): 0.946 ± 0.021
normalized intracellular growth (time point: Tfinal (~6 h)): 0.902 ± 0.052

OCc1ccccc1O
normalized intracellular growth (time point: T3 (3 h)): 1.07 ± 0.017
normalized intracellular growth (time point: Tfinal (~6 h)): 1.01 ± 0.022

CC1CCc2c(N3CCC(O)CC3)c(F)cc3c(=O)c(C(=O)O)cn1c23 (configuration not stated)
normalized intracellular growth (time point: T3 (3 h)): 0.894 ± 0.051
normalized intracellular growth (time point: Tfinal (~6 h)): 0.0538 ± 0.029

CC1CCc2cc(F)cc3c(=O)c(C(=O)O)cn1c23 (configuration not stated)
normalized intracellular growth (time point: T3 (3 h)): 0.937 ± 0.026
normalized intracellular growth (time point: Tfinal (~6 h)): 0.389 ± 0.025

N[C@@H](Cc1ccc(O)cc1)C(=O)O
normalized intracellular growth (time point: T3 (3 h)): 0.934 ± 0.037
normalized intracellular growth (time point: Tfinal (~6 h)): 0.846 ± 0.31
